Records with an inconclusive call do not appear. Activity calls are given as the source filed them. Rule as the data show it: active = toxicity enhancement factor above about 0.054; inconclusive = between about 0.00067 and that limit; inactive = weaker than that.
Experiment: reversers of MRP drug resistance, dose response, cell-based (AID 741)
Conditions: MRP-overexpressing cells, viability with/without cytotoxic drug; slope difference: measured here: slope difference tox minus reversal, stronger effect = higher value; toxicity enhancement factor: stronger effect = higher value; viability: measured here: viability series, compound alone, at 10 µM, stronger effect = lower value

| Compound | toxicity enhancement factor | viability | slope difference |
| --- | --- | --- | --- |
| CCOC(=O)/C(C#N)=C/c1cc(C)n(-c2ccc(C)cc2)c1C | -0.0003 (inactive) | 63.7% | -0.0151 |
| O=C(CSc1nnnn1-c1ccccc1)N1CCc2ccccc21 | -0.0102 (inactive) | 85.8% | -1.04 |
| O=C(CSc1nnc(CN2CCOCC2)n1-c1ccc(Cl)cc1)Nc1cc(Cl)ccc1O | 0.0702 (active) | 67.3% | 2.56 |
| CS(=O)(=O)Nc1ccc([N+](=O)[O-])cc1Oc1ccccc1 | -0.0071 (inactive) | 97.8% | -0.667 |
| CC(C)Cc1ccc(C(C)C(=O)O)cc1 (configuration not stated) | -0.0059 (inactive) | 93.7% | -0.62 |
| c1ccc2sc(N3CN(CCN4CCOCC4)CN(c4nc5ccccc5s4)C3)nc2c1 | -0.0158 (inactive) | 104% | -1.81 |
| CCCCNc1c2c3c(cccc3n(C)c1=O)C(=O)c1ccccc1-2 | -0.0634 (inactive) | 32.4% | -4.84 |
| CC(C(=O)O)c1ccc(-c2ccccc2)c(F)c1 (configuration not stated) | -0.0042 (inactive) | 89% | -0.412 |
| COc1ccc2cc(C(c3nnnn3C(C)(C)C)N3CCc4ccccc4C3)c(=O)[nH]c2c1 (configuration not stated) | -0.0045 (inactive) | 76.3% | -0.322 |
| CCCCSc1nnc2n(CCc3ccccc3)c(=O)c3c4c(sc3n12)COC(C)(C)C4 | 0.189 (active) | 84.4% | 5.29 |
| Cc1ccc(-n2ncc3c(N4CCN(c5ccccc5)CC4)ncnc32)c(C)c1 | -0.037 (inactive) | 27.4% | -1.27 |
| Cn1ccnc1-c1nc2ccccc2[nH]c1=O | -0.0015 (inactive) | 92.3% | -0.138 |
| Cc1nc(N2CCN(C)CC2)c2sc(=S)n(-c3ccccc3)c2n1 | 0.0596 (active) | 64% | 2.3 |
| c1ccc(N2CCN(c3ccccc3)C2c2ccncc2)cc1 | 0.0739 (active) | 82.9% | 3.19 |
| CCN(CC)C(=O)CSc1nc2c(sc(=S)n2-c2ccccc2)c(=O)n1Cc1ccco1 | 0.0846 (active) | 87.8% | 3.95 |
| N#Cc1ccc(CSc2nnc(-c3cccs3)n2-c2ccccc2)cc1 | -0.0117 (inactive) | 79% | -0.904 |
| COc1cc(/C=C/C(=O)CC(=O)/C=C/c2ccc(O)c(OC)c2)ccc1O | -0.0391 (inactive) | 24.1% | -2.01 |

| Compound | toxicity enhancement factor | viability | slope difference |
| --- | --- | --- | --- |
| Cc1ccc(Cn2c(N3CCCCCC3)nc3c2c(=O)[nH]c(=O)n3C)cc1 | -0.0097 (inactive) | 88.2% | -0.91 |
| COc1ccc(N2C(=O)C(Cl)=C(N3CCCC3)C2=O)cc1 | -0.0016 (inactive) | 91.8% | -0.145 |
| CC1(C)CC(=O)C2=C(C1)N(c1ccccc1)C(N)=C(C#N)C2c1cccnc1 (configuration not stated) | 0.105 (active) | 60% | 2.68 |
| CC1(C)CC(=O)C2=C(C1)N(c1cccc(O)c1)C1=C(C2)C(=O)CC(C)(C)C1 | 0.0743 (active) | 87.2% | 3.34 |
| COC(=O)c1ccccc1NC(=O)c1cccs1 | -0.0023 (inactive) | 87.5% | -0.205 |
| CCOC(=O)Nc1ccc(S(=O)(=O)Nc2nccc(C)n2)cc1 | -0.0025 (inactive) | 97.4% | -0.237 |
| COc1ccc(C(=O)Nc2nc3ccccc3[nH]2)cc1OC | -0.0002 (inactive) | 87.3% | -0.0153 |
| CCOc1ccccc1Nc1nc(N)nc(CN(C)C2CCCCC2)n1 | -0.0012 (inactive) | 92.2% | -0.105 |
| CCCNS(=O)(=O)c1ccc(NC(=O)c2ccccn2)cc1 | -0.001 (inactive) | 99.5% | -0.0969 |
| CCOc1nc2c(c(=O)n(C)c(=O)n2C)n1Cc1ccccc1Cl | -0.0077 (inactive) | 71% | -0.531 |
| COc1ccc(Cl)cc1C(=O)Nc1ccccc1N1CCN(C(=O)C(C)C)CC1 | -0.0048 (inactive) | 75.7% | -0.352 |
| O=C(NCCCn1ccnc1)c1sc2cccc(F)c2c1Cl | -0.001 (inactive) | 96.9% | -0.0975 |
| CN1C(=O)C(CC(=O)Nc2ccc3c(c2)Cc2ccccc2-3)N(C)C1=O (configuration not stated) | -0.0009 (inactive) | 94.5% | -0.0851 |
| CC1(C)CC(=O)C2=C(C1)N(c1ccccc1)C(N)=C(C#N)C2c1ccccc1 (configuration not stated) | 0.108 (active) | 73.3% | 3.21 |
| Cc1cccc2cc(CN(Cc3nnnn3C3CCCCC3)C3CCCC3)c3nnnn3c12 | 0.117 (active) | 74.2% | 3.91 |
| CCCNc1nc2c(c(=O)n(C)c(=O)n2C)n1Cc1ccc(F)cc1 | -0.0012 (inactive) | 92.8% | -0.107 |
| CCOC(=O)c1sc(NC(=O)CSc2nnc(-c3ccco3)n2CC)c(C(=O)OCC)c1C | 0.364 (active) | 54.8% | 3.89 |
